# Laboratory results as given in PubChem BioAssay (NCATS).
# Inconclusive results are not listed. A call without a number means that no potency is given here. Calls of active or inactive are those of the source. Calls come from the whole dose curve; as a rule, active = well fitted curve in the direction sought with a large enough effect; inconclusive = small, poorly fitted or top-dose-only effect, or another doubt; inactive = no such curve, though single readings can be large; an effect the other way counts as inactive or inconclusive.
# How the values were obtained:
# [1] = target: Calcium and integrin-binding protein 1 (Homo sapiens) (UniProt Q99828); experiment: Primary qHTS for Identification of Calcium Integrin Binding Protein 1 (CIB1) Competitor (AID 1508620);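 note: GST tagged CIB1 binding a fluorescein labelled alphaIIb integrin peptide tracer; top concentration of the series differs between compounds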
# How it was run: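 CIB1-GST (1 uM final) and compound incubated 15 min at room temperature before adding FITC-alphaIIb peptide tracer (100 nM final). Competition for binding read by fluorescence polarization (ex 480, em 540) after another 15 min at room temperature.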
# [2] = Primary qHTS for inhibitors of nuclear receptor binding SET domain protein 2 (NSD2) in an isogenic RCH-ACV NSD2 p.E1099K mutant (9B) (AID 1645876); note: nearly all actives have a fitted effect of over 70% in size; note: potency is the fitted concentration of half-maximal effect
# [3] = Primary qHTS for inhibitors of nuclear receptor binding SET domain protein 2 (NSD2) in an RCH-ACV wild type WT cells (2C) (AID 1645877); note: nearly all actives have a fitted effect of over 70% in size; note: potency is the fitted concentration of half-maximal effect
# [4] = target: Catechol O-methyltransferase (Homo sapiens) (UniProt P21964); experiment: Confirmatory Screen for Target Class Profiling of Small Molecule Inhibitors of Methyltransferases (AID 1745852); details: MTase-Glo luminescence, SAH detection, recombinant enzyme; measured here: COMT max response; stronger effect = lower value
# [5] = target: Guanidinoacetate N-methyltransferase (Homo sapiens) (UniProt Q14353); experiment: as above; details: activity change, negative = inhibition: at 57.3 µM (top of the series) unless noted
# [6] = target: Nicotinamide N-methyltransferase (Homo sapiens) (UniProt P40261); experiment: as above; details: MTase-Glo luminescence, SAH detection, recombinant enzyme; measured here: NNMT max response; stronger effect = lower value
# [7] = target: Phenylethanolamine N-methyltransferase (Homo sapiens) (UniProt P11086); experiment: as above; details: MTase-Glo luminescence, SAH detection, recombinant enzyme; measured here: PNMT max response; stronger effect = lower value
# Chain of Phenylethanolamine N-methyltransferase (Homo sapiens) (P11086 whole entry, looked up): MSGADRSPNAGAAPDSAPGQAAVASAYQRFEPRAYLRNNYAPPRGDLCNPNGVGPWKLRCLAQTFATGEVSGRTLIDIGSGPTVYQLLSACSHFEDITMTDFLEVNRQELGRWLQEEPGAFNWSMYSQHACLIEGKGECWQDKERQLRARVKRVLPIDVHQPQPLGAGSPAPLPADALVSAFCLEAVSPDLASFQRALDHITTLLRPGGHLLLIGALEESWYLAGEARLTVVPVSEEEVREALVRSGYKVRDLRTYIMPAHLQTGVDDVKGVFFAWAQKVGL
# Chain of Catechol O-methyltransferase (Homo sapiens) (P21964 whole entry, looked up): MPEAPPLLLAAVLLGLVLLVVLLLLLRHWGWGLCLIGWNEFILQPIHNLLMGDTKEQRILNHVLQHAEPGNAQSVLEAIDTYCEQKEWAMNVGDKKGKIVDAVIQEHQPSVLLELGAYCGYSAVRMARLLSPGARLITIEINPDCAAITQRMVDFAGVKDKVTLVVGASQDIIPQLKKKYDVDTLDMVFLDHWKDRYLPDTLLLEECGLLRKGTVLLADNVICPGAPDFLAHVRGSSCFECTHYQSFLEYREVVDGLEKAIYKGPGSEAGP
# Chain of Nicotinamide N-methyltransferase (Homo sapiens) (P40261 whole entry, looked up): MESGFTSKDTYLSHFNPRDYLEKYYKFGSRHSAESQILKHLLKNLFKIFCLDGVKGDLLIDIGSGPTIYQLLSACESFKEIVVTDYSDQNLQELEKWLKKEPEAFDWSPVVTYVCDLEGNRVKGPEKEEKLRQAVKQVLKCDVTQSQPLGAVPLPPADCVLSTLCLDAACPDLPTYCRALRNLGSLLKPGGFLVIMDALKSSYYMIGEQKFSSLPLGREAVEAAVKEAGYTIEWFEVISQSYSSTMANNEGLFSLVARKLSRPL
# Chain of Calcium and integrin-binding protein 1 (Homo sapiens) (Q99828 whole entry, looked up): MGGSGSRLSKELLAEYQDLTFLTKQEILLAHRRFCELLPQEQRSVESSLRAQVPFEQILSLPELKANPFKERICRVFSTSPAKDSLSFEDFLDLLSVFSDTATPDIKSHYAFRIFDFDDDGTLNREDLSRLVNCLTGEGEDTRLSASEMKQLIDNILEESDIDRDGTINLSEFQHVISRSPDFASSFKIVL
structure (smiles),measurement,setting,value
CC(C)C1=CC2C(CC[C@]2(C)O)[C@](C)(O)CC1 (stereo partly drawn),Potency,[1],inactive
same,Potency,[2],inactive
same,Potency,[3],inactive
CC1CCC2C(C)(C)[C@@H](O)CC[C@]2(C)C12Cc1c(O)cc3c(c1O2)CN(C(CCC(=O)O)C(=O)O)C3=O (stereo partly drawn),Potency,[1],inactive
same,Potency,[2],inactive
same,Potency,[3],inactive
CCOc1ccc2nc(SCCN3CCOCC3)[nH]c2c1,Potency,[1],inactive
same,Potency,[2],inactive
same,Potency,[3],inactive
C[C@H]1CC[C@@]2(OC1)O[C@H]1CC3C4CC[C@H]5C[C@@H](O)[C@H](O)C[C@]5(C)C4=CC(=O)[C@]3(C)[C@H]1[C@@H]2C (stereo partly drawn),Potency,[1],inactive
same,Potency,[2],inactive
same,Potency,[3],inactive
O=C1NC(=O)C(c2cn(-c3ccccc3)nc2-c2ccc(F)cc2)N1 (stereo not drawn),Potency,[1],inactive
same,Potency,[2],inactive
same,Potency,[3],inactive
C/C=C/C(O)C1OC(=O)CC1Nc1ccc(C(=O)O)cc1 (stereo not drawn),Potency,[1],inactive
same,Potency,[2],inactive
same,Potency,[3],inactive
O=C1NC2CCc3nc4ccccc4c(=O)n3C2=Nc2ccccc21 (stereo not drawn),Potency,[1],inactive
same,Potency,[2],inactive
same,Potency,[3],inactive
CC(C)(O)/C=C/C1=CC(=O)[C@@](C)(O)C[C@H]1O,Potency,[1],inactive
same,Potency,[2],inactive
same,Potency,[3],inactive
COc1c/c(=C2\C=c3ccccc3=N2)[nH]/c1=C\c1[nH]c(C)cc1C,Potency,[1],inactive
same,Potency,[2],5.78 µM (active)
same,Potency,[3],4.59 µM (active)
O=C(O)c1cc(I)ccc1NC(=O)[C@H](Cc1ccccc1)NCc1ccccc1,Potency,[1],inactive
same,Potency,[2],inactive
same,Potency,[3],inactive
CC(=O)OC12COC1CC(O)C1(C)C(=O)C(O)C3=C(C)C(OC(=O)C(O)C(NC(=O)OC(C)(C)C)c4ccccc4)CC(O)(C(OC(=O)c4ccccc4)C21)C3(C)C (stereo not drawn),Potency,[1],inactive
same,Potency,[2],0.0065 µM (active)
same,Potency,[3],inactive
CC(C)c1ccc(CO)cc1O[C@@H]1O[C@H](CO)[C@@H](O)[C@H](O)[C@H]1O,Potency,[1],inactive
same,Potency,[2],inactive
same,Potency,[3],inactive
CC(/C=C/C1=CC2=CC(=O)C(C)(O)C(O)C2=CO1)=C\C(C)CCO (stereo not drawn),Potency,[1],inactive
same,Potency,[2],inactive
same,Potency,[3],inactive
CC(=O)N[C@@H](CCCCN)C(=O)N(C)[C@@H](CC(C)C)C(=O)N[C@H](C(=O)N(C)[C@@H](Cc1ccccc1)C(=O)N[C@H](Cc1ccccc1)C(N)=O)C(C)C,"activity change, negative = inhibition",[1],1.59% [at 12.4 µM] (inactive)
same,outcome,[2],inactive [at 4.96 µM]
same,outcome,[3],inactive [at 4.96 µM]
C/C(=C\CCC(C)CCO)C(=O)OC1(C)CCC2C(C(=O)O)=COC(OC3OC(CO)C(O)C(O)C3O)C21 (stereo not drawn),Potency,[1],inactive
same,Potency,[2],inactive
same,Potency,[3],inactive
COc1ccc2nc(S(=O)(=O)Cc3ncc(C)c(OC)c3C)[nH]c2c1,Potency,[1],inactive
same,Potency,[2],inactive
same,Potency,[3],inactive
C=C1CCC2C(C)(C(=O)O)CCCC2(C)C1CCC(C)CC(=O)O (stereo not drawn),Potency,[1],inactive
same,Potency,[2],inactive
same,Potency,[3],inactive
CC/C=C\[C@H](O)[C@H](O)C1=C(C)C(=O)[C@]2(O1)C(=O)N[C@@](OC)(C(=O)c1ccccc1)[C@@H]2O,Potency,[1],inactive
same,Potency,[2],inactive
same,Potency,[3],inactive
COc1ccc(/C=C/C(=O)O[C@H]2[C@H](O[C@H]3[C@@H]4C=CO[C@@H](O[C@@H]5O[C@H](CO)[C@@H](O)[C@H](O)[C@H]5O)[C@@H]4[C@@]4(CO)O[C@@H]34)O[C@@H](C)[C@H](O)[C@H]2OC(C)=O)cc1,Potency,[1],inactive
same,Potency,[2],inactive
same,Potency,[3],inactive
C=C(C(=O)OC)C1C(O)CC2(C)C(O)CCC(=O)C2C1O (stereo not drawn),Potency,[1],inactive
same,Potency,[2],inactive
same,Potency,[3],inactive
C=C[C@]1(C)C[C@H](O)[C@@H]2[C@H](OC(=O)[C@@H]2C)C1/C(C)=C/O[C@@H]1O[C@H](CO)[C@@H](O)[C@H](O)[C@H]1O (stereo partly drawn),Potency,[1],inactive
same,Potency,[2],inactive
same,Potency,[3],inactive
COc1cc(C(=O)OC[C@H]2O[C@@H](Oc3ccccc3/C=C/C(=O)O)[C@H](O)[C@@H](O)[C@@H]2O)cc(OC)c1OC,Potency,[1],inactive
same,Potency,[2],inactive
same,Potency,[3],inactive
same,activity,[4],-77.7%
same,"activity change, negative = inhibition",[5],-3.16% [at 29.8 µM]
same,activity,[6],-2.69%
same,activity,[7],-3.5%
CC(=O)O[C@@H]1[C@@H](OC(=O)/C=C/c2ccccc2)[C@@H](OC(C)=O)[C@H](O[C@H]2[C@@H]3C=CO[C@@H](O[C@@H]4O[C@H](CO)[C@@H](O)[C@H](O)[C@H]4O)[C@@H]3[C@@]3(CO)O[C@@H]23)O[C@H]1C,Potency,[1],inactive
same,Potency,[2],inactive
same,Potency,[3],inactive
CC(=O)OC1C(OC(=O)c2ccccc2)C2C(C)(C)CC(=O)CC2(C)C23CCC(C)(C2)C(O)CC13 (stereo not drawn),Potency,[1],inactive
same,Potency,[2],inactive
same,Potency,[3],inactive
Oc1ccc(CNc2ccccc2F)c2cccnc12,Potency,[1],inactive
same,Potency,[2],12.9 µM (active)
same,Potency,[3],4.09 µM (active)
same,activity,[4],-81.9%
same,"activity change, negative = inhibition",[5],2.39%
same,activity,[6],-0.361%
same,activity,[7],6.4%
FC(F)(F)c1ccc(Nc2nc(-c3c(C(F)(F)F)nc4ccccn34)cs2)cc1,Potency,[1],inactive
same,Potency,[2],0.417 µM (active)
same,Potency,[3],0.372 µM (active)
CC1(C)CC[C@]2(C(=O)O[C@@H]3O[C@H](CO)[C@@H](O)[C@H](O)[C@H]3O)CC[C@]3(C)C(=CCC4[C@@]5(C)C[C@@H](O)[C@H](O)C(C)(C)C5CC[C@]43C)C2[C@@H]1O (stereo partly drawn),Potency,[1],inactive
same,Potency,[2],inactive
same,Potency,[3],inactive
same,activity,[4],-85.2%
same,"activity change, negative = inhibition",[5],-2.23% [at 19.1 µM]
same,activity,[6],-0.101%
same,activity,[7],-0.0843%
